Compound activity: PubChem, Broad Institute
The entries come from a sample that favours hits as a whole.
miR-122 inh: miR-122 suppressors via Renilla sensor increase, primary screen, cell-based, Huh7 psiCHECK-miR122, Renilla luciferase, single point; AID 623901, 2012; activation, % at 12.5 µM; 340,000 tested, 0.14% active; 48 h;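 active means mean activation of 30% or more, with every replicate also reaching 30%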;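 further: 0% = median of neutral control wells and 100% = median of positive control wells; higher luciferase signal means stronger suppression of miR-122 activity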
The depositor's hits bear a star.

SMILES	miR-122 inh
C[C@@H]1CN([C@H](C)CO)C(=O)c2cc(C3=CCCC3)cnc2O[C@@H]1CN(C)C(=O)C1CCCCC1	11
COc1ccccc1S(=O)(=O)N(C)C[C@@H]1Oc2cc(/C=C/c3ccccc3)ccc2S(=O)(=O)N([C@H](C)CO)C[C@H]1C	-4
C[C@@H](O)C#Cc1cnc2c(c1)C(=O)N([C@@H](C)CO)C[C@H](C)[C@@H](CN(C)C(=O)CN(C)C)O2	6
C[C@H](CO)N1C[C@H](C)[C@H](CN(C)S(C)(=O)=O)Oc2ncc(-c3cccc(F)c3)cc2C1=O	-22
O=c1c2c3c(sc2nc2n1CCC2)CCCC3	32*
C[C@H](CO)N1C[C@H](C)[C@@H](CN(C)S(C)(=O)=O)Oc2ncc(C#Cc3cccnc3)cc2C1=O	-2
CO[C@@H]1CN(C)C(=O)c2cc(NC(=O)C3CCOCC3)ccc2OC[C@@H](C)N(C)C[C@H]1C	-1
COc1ccc2[nH]c3c4c(ccc3c2c1)C(=O)C=CC4=O	42*
COCC(=O)N(C)C[C@@H]1Oc2cc(-c3cccc(F)c3)ccc2S(=O)(=O)N([C@@H](C)CO)C[C@@H]1C	2
C[C@H]1CN([C@@H](C)CO)C(=O)c2cc(C#Cc3ccccn3)cnc2O[C@H]1CN(C)Cc1cccnc1	-1
CCCC#Cc1cnc2c(c1)C(=O)N([C@@H](C)CO)C[C@@H](C)[C@H](CN(C)Cc1cccnc1)O2	6
C[C@H]1CN([C@@H](C)CO)C(=O)c2cc(C#Cc3ccc(F)cc3)cnc2O[C@@H]1CN(C)C(=O)c1ccccc1F	0
Cc1ccc(S(=O)(=O)N(C)C[C@@H]2Oc3cc(C#CC4CCCC4)ccc3S(=O)(=O)N([C@@H](C)CO)C[C@@H]2C)cc1	-29
C=CCc1c(OC)ccc2ccc(=O)oc12	32*
COc1ccc(NC(=O)CCN2C(=O)c3ccccc3C2=O)cc1	-91
C[C@@H]1CN([C@@H](C)CO)C(=O)c2cc(-c3ccccc3F)cnc2O[C@H]1CN(C)C(=O)NC1CCCCC1	0
C[C@H](CO)N1C[C@H](C)[C@H](CN(C)C(=O)c2ccccn2)Oc2cc(C#CCC3CCCC3)ccc2S1(=O)=O	0
C[C@H]1CN([C@@H](C)CO)S(=O)(=O)c2ccc(C#Cc3cccc(F)c3)cc2O[C@H]1CN(C)C(=O)CN1CCOCC1	1
CN(C)CCNc1ncnc2c1sc1nc(N3CCOCC3)c3c(c12)CC(C)(C)SC3	56*
C[C@H](CO)N1C[C@H](C)[C@H](CN(C)C(=O)C2CC2)Oc2cc(C#CC3CC3)ccc2S1(=O)=O	-25
C[C@@H]1CN([C@@H](C)CO)S(=O)(=O)c2ccc(-c3ccc(C(=O)N(C)C)cc3)cc2O[C@@H]1CN(C)C(=O)C1CCOCC1	19
C/C=C/c1cnc2c(c1)C(=O)N([C@@H](C)CO)C[C@@H](C)[C@@H](CN(C)C(=O)c1cccnc1)O2	1
C[C@@H]1CN([C@@H](C)CO)C(=O)c2cc(C#CC3CCCC3)cnc2O[C@H]1CN(C)C(=O)C1CCC1	1
COCC(=O)Nc1ccc2c(c1)OC[C@@H](C)N(C(C)=O)C[C@H](C)[C@@H](OC)CN(C)C2=O	-1
N#C/C(=C\c1ccc(N2CCOCC2)o1)C(=O)NCC1CCCO1 (centres undefined)	36*
SMILES	miR-122 inh
Cc1cc(C(=O)N/N=C/c2cc(Br)ccc2OC(=O)c2ccccc2)n[nH]1	32*
C[C@H]1CN([C@@H](C)CO)S(=O)(=O)c2ccc(C#Cc3cccnc3)cc2O[C@H]1CN(C)CC1CCOCC1	-4
CO[C@H]1CN(C)C(=O)c2cc(NC(=O)NC(C)C)ccc2OC[C@H](C)N(C(=O)NC(C)C)C[C@@H]1C	-5
COCC#Cc1cnc2c(c1)C(=O)N([C@@H](C)CO)C[C@@H](C)[C@@H](CN(C)Cc1ccccc1)O2	0
C[C@H](CO)N1C[C@H](C)[C@H](CN(C)CC2CCCCC2)Oc2c(NC(=O)C3CCOCC3)cccc2C1=O	-104
C[C@H]1CN([C@@H](C)CO)C(=O)c2cc(C#Cc3cccc(F)c3)cnc2O[C@H]1CN(C)C(=O)C1CC1	7
CC(C)Oc1ccc(CNCCC2(C(C)C)CCOC(C)(C)C2)cc1 (centres undefined)	71*
C[C@@H]1CN([C@@H](C)CO)S(=O)(=O)c2ccc(-c3ccccc3)cc2O[C@@H]1CN(C)C(=O)CC1CC1	7
C[C@@H]1CN([C@@H](C)CO)C(=O)c2cc(C#Cc3ccccc3)cnc2O[C@H]1CN(C)Cc1ccccn1	7
CN1/C(=C/C=C/c2n(C)c3cc([N+](=O)[O-])c([N+](=O)[O-])cc3[n+]2C)C(C)(C)c2ccccc21	38*
C[C@H]1CN([C@@H](C)CO)C(=O)c2cc(C#Cc3ccccc3F)cnc2O[C@@H]1CN(C)C(=O)Cc1ccncc1	11
C[C@@H]1CN([C@@H](C)CO)C(=O)c2cc(-c3cccc(C#N)c3)cnc2O[C@@H]1CN(C)C(=O)C1CCCCC1	-1
CC(C)C#Cc1ccc2c(c1)O[C@H](CN(C)C(=O)c1ccncc1)[C@@H](C)CN([C@@H](C)CO)S2(=O)=O	41*
C[C@@H]1CN([C@H](C)CO)C(=O)c2cc(C#CC3(O)CCCC3)cnc2O[C@H]1CN(C)S(=O)(=O)c1ccc(F)cc1	-1
C[C@@H]1CN([C@H](C)CO)C(=O)c2cc(Br)cnc2O[C@@H]1CN(C)Cc1cccc(F)c1	3
CCC(=O)N(C)C[C@@H]1Oc2cc(-c3cccnc3)ccc2S(=O)(=O)N([C@@H](C)CO)C[C@H]1C	-19
C[C@@H]1CN([C@H](C)CO)C(=O)c2cc(C#Cc3ccc(F)cc3)cnc2O[C@@H]1CN(C)CC1CCOCC1	3
C/C=C/c1ccc2c(c1)O[C@@H](CN(C)C(=O)CC1CC1)[C@H](C)CN([C@H](C)CO)S2(=O)=O	4
C[C@@H]1CN([C@@H](C)CO)S(=O)(=O)c2ccc(C#Cc3ccccn3)cc2O[C@@H]1CN(C)Cc1cccc(F)c1	-6
CCC(=O)N1[C@H](CN(C)C(C)=O)[C@H](c2ccc(-c3cccnc3)cc2)[C@@H]1CO	43*
O=C(Nc1ncc(Cc2cccc(C(F)(F)F)c2)s1)c1ccc(-c2cccc([N+](=O)[O-])c2)o1	32*
Cc1c(NC(=O)NC2CCCCC2)cccc1[N+](=O)[O-]	-157
Cc1ccc(-c2cnc3c(c2)C(=O)N([C@H](C)CO)C[C@H](C)[C@H](CN(C)C(=O)c2ccncc2)O3)cc1	-3
C[C@H]1CN([C@@H](C)CO)C(=O)c2cc(C#CC3(O)CCCC3)cnc2O[C@H]1CN(C)C(=O)C1CCCCC1	-1
CO[C@@H]1CN(C)C(=O)c2cc(NS(=O)(=O)c3ccccc3)ccc2OC[C@@H](C)N(C)C[C@H]1C	-1
SMILES	miR-122 inh
Cn1cnc(S(=O)(=O)N2C[C@@H](O)COC[C@H]3O[C@@H](CC(=O)NC4CCCC4)CC[C@@H]32)c1	-127
CCCNC(=O)N(C)C[C@@H]1Oc2ncc(C#C[C@@H](C)O)cc2C(=O)N([C@H](C)CO)C[C@@H]1C	3
CCCN1C[C@@H](C)[C@H](OC)CN(C)C(=O)c2ccc(NS(C)(=O)=O)cc2OC[C@@H]1C	-1
COc1ccc(S(=O)(=O)N(C)C[C@@H]2Oc3cc(-c4ccccc4OC)ccc3S(=O)(=O)N([C@@H](C)CO)C[C@@H]2C)cc1	1
Oc1ccc(-c2nc(-c3ccc(O)c(O)c3)cs2)cc1	30*
COc1cccc(-c2cnc3c(c2)C(=O)N([C@H](C)CO)C[C@@H](C)[C@H](CN(C)Cc2ccccc2)O3)c1	-7
Cc1ccc(S(=O)(=O)NCC[C@@H]2CC[C@@H](NC(=O)c3cnccn3)[C@H](CO)O2)cc1	-101
O=C(COC(=O)Cc1ccc(S(=O)(=O)N2CCOCC2)s1)Nc1ccc2c(c1)OCO2	31*
